Out of some 52,000 compounds screened, about 4,300 (8.3%) were called active. Cut-off read from the data, not from the text of the source: active = survival mostly below about 52% (no sharp cut-off); inactive = mostly above about 56%. Many of the other results were omitted from the sample, so actives are more common in it than they were.

This test concerns DeltatarO mutant. The test can be described thus: growth inhibition of S. aureus wild type versus tarO mutant, primary screen, teichoic acid synthesis inhibitors, RN4220, OD600 (AID 463173). Conditions: OD600, 18 h, active compounds read low, screened at 18.75 µg/mL (by protocol).
Consider `Cc1ccc(C(=O)c2cn(CC(=O)NCc3ccccc3)c3nc(C)ccc3c2=O)cc1`, for which the survival is 95% (inactive). For the molecule `Cc1ccc(NC(=O)CN(Cc2ccccc2)S(=O)(=O)c2ccc3nc(C)sc3c2)c(C)c1`, the survival is 83% (inactive). On to `Cc1ccc(Nc2c(-c3cc(Br)ccc3F)nc3cc(C)ccn23)cc1`, for which the survival is 32% (active). Next, `COc1ccc(NC(=O)CCN2CCN(c3cccc(Cl)c3)CC2)cc1`: 67% (inactive); `COc1ccc(C(CC(=O)NCc2ccccc2Cl)N2Cc3ccccc3C2=O)cc1OC` (stereo not given): 80% (inactive); `CCOc1ccc(CNC(=O)Cn2nc(C)n3cccc3c2=O)cc1`: 101% (inactive).

Turning to `COC(=O)c1cc2oc(C)cc2n1Cc1ccc(Br)cc1F`, the survival was 75% (inactive). For the molecule `CCOc1ccc(-c2cnc(NCc3ccc(C(F)(F)F)cc3)n2C)cc1`, the survival is -3% (active). Next, `O=C(c1ccc(F)cc1)N1c2nc(-c3ccco3)nn2C2(CCCCC2)[C@@H]2CCCC[C@@H]21`: 53% (inactive); `Cc1cccc(-c2noc(CNC(=O)c3ccc(C)cc3C)n2)c1`: 37% (active). For the molecule `O=C(Nc1cc(C(F)(F)F)ccc1Cl)c1cc(-c2cccs2)nc2ccccc12`, the survival was 86% (inactive). Take `CCC1CN(C(=O)N2CCC(C(=O)NCCN(CC)CC)CC2)c2cc(C)ccc2O1` (stereo not given): the survival was 94% (inactive). In the case of `COc1cccc(OC(=O)CSc2nnc(-c3ccc4c(c3)OCO4)o2)c1` it was 59% (inactive); in that of `COc1cc(OC)cc(-c2nc3nc(C)c(CCC(=O)Nc4cc(C)cc(C)c4)c(C)n3n2)c1`, 69% (inactive); in that of `Cc1cccc(CNC(=O)c2cnc3sc(N4CCCCCC4)nn3c2=O)c1`, 99% (inactive). Next, `CC(=O)N1CCCn2c1nc1ccccc12`: 92% (inactive); `Cc1cc(C)c(OCCOCCn2c(-c3ccc(Cl)cc3)nc3ccccc3c2=O)c(C)c1`: 43% (active). As for `O=S1(=O)c2ccccc2N(Cc2ccccc2F)c2ccccc21`, the survival was 92% (inactive). Consider `CCOC(=O)c1c(C)sc(-c2c(-c3ccc(OC)c(F)c3)[nH]c3c2c(=O)[nH]c(=O)n3C)c1O`, for which the survival is 117% (inactive).

On to `O=C(CCN1CCOCC1)N1N=C(c2ccccc2)CC1c1ccco1` (stereo not given), for which the survival was 89% (inactive). In the case of `CCOc1ccccc1CNC(=O)CCn1c(=O)c2cccn2c2ccc(F)cc21` it was 46% (inactive); in that of `Cc1ccc(-c2cc3nccc(-c4cc([N+](=O)[O-])ccc4O)n3n2)cc1`, 29% (active). Regarding `CCc1ccccc1NC(=O)C1CCN(C(=O)N2CC(C)Oc3ccc(Cl)cc32)CC1` (stereo not given), the survival is 55% (active). In the case of `CCOC(=O)C1CCCN(C(=O)Cn2ncc3c(C)n(Cc4ccc(Cl)cc4)c(C)c3c2=O)C1` (stereo not given) it was 59% (inactive); in that of `Cc1ccc(C)c(NC(=O)C(CC(C)C)N2Cc3ccccc3C2=O)c1` (stereo not given), 134% (inactive); in that of `CCCS(=O)(=O)N1CC(=O)N(c2cccc(Cl)c2C)C(C)(C(=O)NC2CCCC2)C1` (stereo not given), 99% (inactive). Next, `CC1=C(C(=O)Nc2ccc(F)cc2)C(c2ccc(N(C)C)cc2)NC(=O)N1` (stereo not given): 140% (inactive); `O=C(NCCCN1CCN(c2ccc(F)cc2)CC1)Nc1ccc(Cl)cc1`: 72% (inactive).

As for `CCN(Cc1ccccc1)C(=O)CN1C(=O)COc2ccc(S(=O)(=O)N3CCCCCC3)cc21`, the survival was 95% (inactive). Next, `CC1=C(C(=O)Nc2ccccc2C)C(c2ccco2)n2ncnc2N1` (stereo not given): 101% (inactive). Turning to `COc1cc2ccccc2cc1C(=O)Nc1ccc(Cl)c(-c2nc3ccccc3o2)c1`, the survival was 40% (active).

As to `CN(C1CCCCC1)S(=O)(=O)c1ccc2c(c1)c(=O)c(C(=O)NCCc1ccccc1)cn2C`, the survival was 79% (inactive). Next, `COc1ccccc1NC(=O)C1=C(C)Nc2nnnn2C1c1cc(Br)c(O)c(OC)c1` (stereo not given): 55% (active). Next, `CC(=O)Nc1ccc(NC(=O)C(NS(=O)(=O)c2ccc(Br)s2)c2ccccc2)cc1` (stereo not given): 93% (inactive); `CCOc1ccc(C(=O)NCc2nc(-c3ccc(Cl)cc3)no2)cc1OCC`: 49% (inactive).

These data come from PubChem BioAssay AID463173 (ICCB-Longwood Screening Facility, Harvard Medical School, 2010).
